Test results published in the supplement of paper PMC6555819.

What was measured:
Test in all cases: PBM binding z-score (relative to random genomic background probes); higher = stronger binding; sequences stand for … in GC…GCGATTGACAGCGTAGAATGAAGG
[1] = system: RARb homodimer (NR concentration 270 nM)
Summary of the method: (§1)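 For binding z-scores, the reference was random background probes on custom Agilent 4×180K protein-binding microarrays. These arrays were incubated 1 h with ligand-free nuclear receptor dimers in PBS pH 7.4, 2% milk, 0.02% Triton X-100, 1 mM DTT, 0.2 mg/mL BSA and 0.4 mg/ml salmon testes DNA. Fluorescence was scanned after antibody detection of each partner (one per run) and regression-normalized.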

[2] = system: RARg:RXRa (NR concentration 270 nM, RXRa partner concentration 90 nM)
Summary of the method: as §1

[3] = system: RARg homodimer (NR concentration 270 nM)
Summary of the method: as §1

[4] = system: RXRa DBDmut IVT, anti-RXR (DBD mutation: RXRa K156A/R161A, NR concentration 90 nM)
Summary of the method: as §1

[5] = system: RXRa homodimer (NR concentration 180 nM)
Summary of the method: as §1

[6] = system: THRa:RXRa (NR concentration 90 nM, RXRa partner concentration 90 nM)
Summary of the method: as §1

[7] = system: THRa homodimer (NR concentration 90 nM)
Summary of the method: as §1

[8] = system: VDR homodimer (NR concentration 270 nM)
Summary of the method: as §1

| Sequence | PBM binding z-score [1] | PBM binding z-score [2] | PBM binding z-score [3] | PBM binding z-score [4] | PBM binding z-score [5] | PBM binding z-score [6] | PBM binding z-score [7] | PBM binding z-score [8] |
| --- | --- | --- | --- | --- | --- | --- | --- | --- |
| CTCGCAAGGTCGTGCTCAGGTGAGTATACCAAAC | 1.7 | 3.26 | 2.14 | 2.15 | 2.52 | 3.63 | 1.6 | 1.22 |
| TCTAGTTGGTCAAAAGTCACACACTCGAAATGCG | 1.01 | 1.34 | 1.06 | 1.33 | 1.55 | 0.553 | 0.457 | 0.578 |
| ACTAGCAGGCCAAGTTTGGGTCACTTAAACAAAG | 2.22 | 2.2 | 1.45 | 0.0842 | 0.809 | 2.58 | 1.22 | 0.22 |
| TCATAGAGGTAAAGGTGAAAGTCGAACGATATGA | 1.69 | 1.9 | 1.52 | 0.528 | 2.39 | 1.67 | -0.473 | -0.362 |
| CGAACTAGGTCAAAGGTCAAAGTCGAGCCAACCA | 5.24 | 8.9 | 7.55 | 3.33 | 10.3 | 4.58 | 1.53 | 3.66 |
| CCCACTGGGCCAAGGTCATTGATCAGTCAAAGCA | 3.19 | 3.57 | 3.06 | 0.687 | 3.2 | 3.3 | 2.16 | 3.07 |
| TCTTGTAGCTCAAAGGTTAAGAAAGCCGAAGCCT | 1.26 | 1.16 | 0.435 | 0.364 | 1.82 | 1.05 | -0.771 | -0.151 |
| CCTACTGGGCAATTCAGAGGTCATTGATCATATG | 3.57 | 3.21 | 2.73 | 0.679 | 3.76 | 2.98 | 1.16 | 3.05 |
| CCGACAGGGGCATAAGGTTACCATAAGCCAGCCC | 2.13 | 2.36 | 1.62 | 0.428 | 2.01 | 2.43 | 1.43 | 0.293 |
| TTACCAAGGTGAGCTGAGGTCGTTGAACCAACTC | 1.77 | 1.21 | 0.931 | -0.0646 | 1.57 | 4.77 | 2.02 | 2.01 |
| ATATGTAGGTTACATCCCGGTCATTCAGGCTATG | 2.44 | 2.92 | 1.76 | 0.814 | 1.44 | 2.18 | 1.44 | 1.12 |
| CAAATTAGGTCAAGGTCAAAGTCGGTTTGTGCCA | 5.11 | 6.43 | 7 | 3.32 | 6.65 | 4.42 | 4.59 | 4.95 |
| GCTGCTAGGTCAGATTGGTCAGCTAACGGGTACG | 2.58 | 2.22 | 3.18 | 0.569 | 1.11 | 1.73 | 0.354 | 0.117 |
| TAGCCTAGGTCATGGGGCAGTATACCACGCGAAC | 2.71 | 4.3 | 4.2 | 0.354 | 3.61 | 3.23 | 1.44 | 0.585 |
| CCGACTGGGCCAGAAAGGTTACCATACCATCCGG | 1.97 | 1.28 | 0.921 | -0.772 | 1.58 | 1.04 | -0.354 | 0.0109 |
| GCTTGTAGATCAAGGGTAAGAAAGACTAAGCTAA | -0.585 | -0.317 | -0.393 | -0.509 | -0.00933 | -0.138 | -0.974 | -0.486 |
| ATCGAAAGGTCGAACGTGAGTATACCCACCCGAA | 2.3 | 3.98 | 3.79 | 1.83 | 4.08 | 1.89 | -0.12 | 0.989 |
| ATATGTAGGTTAAGGCTCATTCAGGTTGGTTCGC | 0.698 | 0.684 | 0.622 | 0.534 | 0.844 | 0.76 | 0.71 | 0.761 |
| AGAACGAGGGCAACGAGTTGATAGCACGGGTGGC | 0.919 | 1.41 | 1.74 | 1.76 | 0.952 | 0.99 | -0.357 | 2.5 |

| Sequence | PBM binding z-score [1] | PBM binding z-score [2] | PBM binding z-score [3] | PBM binding z-score [4] | PBM binding z-score [5] | PBM binding z-score [6] | PBM binding z-score [7] | PBM binding z-score [8] |
| --- | --- | --- | --- | --- | --- | --- | --- | --- |
| ACTTACGGGTCAACGAGGTTAAAGCACGCGTATA | 3.82 | 5.73 | 5.18 | 2.51 | 6.72 | 4.25 | 1.17 | 3.67 |
| GGATCGAGGGCAAGTTGATAGCAGAGTTTGATGG | 1.54 | 1.6 | 1.96 | 1.95 | 0.72 | 1.26 | 0.374 | 2.06 |
| CTCGCAAGGTCGGTTGAGGTGAGTATACGGATAA | 1.72 | 1.27 | 1.25 | 0.828 | 1.01 | 4.74 | 1.75 | 0.439 |
| TCTCGGAGGACACGATGGTCAGAGCTTTCCAGAG | 0.682 | 0.274 | 1.24 | 0.266 | 0.00404 | 1.05 | 0.363 | -0.307 |
| ATCGAAAGATCGACGAGGTGAGTATACACCGTTT | -0.514 | 0.223 | 0.471 | -0.641 | 0.512 | 1.14 | 0.311 | -0.18 |
| TCTTGTAAATCAATAGAGGTTAAGAAAGTGCGCT | 1.42 | 0.907 | 0.577 | 1.23 | 1.46 | 1.56 | 0.0458 | 0.639 |
| AGTCAAAGTTCATCTAGGTAACGTAGGATATGCT | 4.05 | 5.54 | 6.32 | 4.71 | 4.86 | 3.08 | 0.358 | 5.15 |
| ATCTCTAGGTAAGACTCAGTTCAGTGGAGAACGC | 0.868 | 0.285 | 0.403 | 0.304 | 0.0842 | 0.884 | 0.583 | 1.57 |
| TTACCAAGGTGAAAGGTCGTCGATGCACGCCTTG | 2.78 | 4.43 | 2.22 | 0.201 | 6.2 | 3.55 | 0.956 | 0.709 |
| CTCGAGAGGTCGTGCTCAGGTGAGTATACCAAAC | 2.12 | 4.24 | 2.53 | 2.74 | 3.82 | 4.08 | 1.06 | 1.49 |
| AGAAAGAGGTTATACGTAGATCAGGGAAGAAAGT | 1.42 | 2.21 | 1.59 | 1.23 | 2.93 | 1.52 | 0.336 | 0.623 |
| GATACAGGGTCAAGGCCAGACTACGCGTATTGAT | 3.74 | 5.51 | 5.17 | 2.76 | 5.73 | 3.8 | 1.55 | 2.1 |
| ATATGTAGGTTAAGGGTCACTCAGGTTGGTTCGC | 4.35 | 4.99 | 4 | 1.82 | 6.33 | 3.59 | 2.01 | 3.47 |
| CGTCCAAGCTCAAAGGTCAGTGAAGAGATGACGG | 4.4 | 4.58 | 5.11 | 0.306 | 4.05 | 2.33 | 0.0443 | 0.215 |
| TCTGCTAGGTCAGTTGGTCAGCCAACGAGCTGCC | 2.3 | 2.84 | 3.3 | 0.162 | 0.782 | 1.06 | -0.436 | -0.81 |
| GGAACGAGGGCATTCTAGTTGATAGCATGGCGAT | 0.668 | 0.971 | 1.39 | 3.36 | 0.575 | 2.54 | -0.282 | 2.43 |
| GCTGCTAGGCCAACTGATGGTCAGCTAAAGCTCG | 0.279 | 0.0424 | 0.383 | -0.307 | -0.651 | -0.291 | -1.08 | -1.03 |
| TCTTCTAGGTCAGTTGGTCAGCTAACGAGCTGCC | 3.05 | 3.26 | 4.08 | 1.65 | 1.62 | 2.19 | 1.58 | 0.514 |
